Unmarked numbers belong to inactive results.
System: HCC1569
Experiment: H1.0 immunofluorescence intensity relative to DMSO (% of DMSO); higher = stronger H1.0 induction, active = 140 or more
Details: concentration: 10 µM; 24 h
In short: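 HCC1569 and TDF cells (800 per well, 384-well plates, RPMI with 10% FBS) were treated with compounds at 10 µM for 24 h at 37 °C, in triplicate. Cells were fixed in 3.7% formaldehyde and stained with a rabbit anti-H1.0 antibody, an AlexaFluor 647 secondary and DAPI; six fields per well were imaged at ×10. H1.0 nuclear intensity or cell number is expressed as percent of the plate DMSO control, taking the median of replicates. HCC1569 values were smoothed for positional effects.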
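Also: TDF is a line of transformed human dermal fibroblasts of mesenchymal origin.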

| SMILES | H1.0 immunofluorescence intensity |
| --- | --- |
| CNCCc1ccc(O)c(O)c1.Cl [N-Methyldopamine hydrochloride] | 94 |
| NC1(C(=O)O)CCC(C(=O)O)C1 (mixture of isomers) | 95.1 |
| CC1OCC(C[N+](C)(C)C)O1.[I-] (single isomer, unassigned; (+)) [(+)-cis-Dioxolane iodide] | 99.6 |
| CN(C)C(=O)C(CCN1CCC(O)(c2ccc(Cl)cc2)CC1)(c1ccccc1)c1ccccc1.Cl [Loperamide.HCl] | 105 |
| COc1ccc(Cc2nccc3cc(OC)c(OC)cc23)cc1OC.Cl [Papaverine hydrochloride] | 126 |
| CCCN(CCC)C1CCc2cccc(O)c2C1 (racemic) | 86.9 |
| COC(C(=O)C(O)C(C)O)C1Cc2cc3cc(OC4CC(OC5CC(O)C(OC)C(C)O5)C(OC(C)=O)C(C)O4)c(C)c(O)c3c(O)c2C(=O)C1OC1CC(OC2CC(OC3CC(C)(O)C(OC(C)=O)C(C)O3)C(O)C(C)O2)C(O)C(C)O1 (stereo not given) [Chromomycin A3] | 196 (active) |
| CCCN1CCCC2Cc3[nH]ncc3CC21.Cl (single isomer, unassigned; (-)) [(-)-Quinpirole hydrochloride] | 100 |
| CC(C)N(CCC(C(N)=O)(c1ccccc1)c1ccccn1)C(C)C.O=P(O)(O)O (stereo not given) [Disopyramide phosphate] | 94.1 |
| CCCCCCCCCCCCCCCCOCC(O)COP(=O)([O-])OCC[N+](C)(C)C (stereo not given) | 104 |
